Assay [1] in a line: A549 cell cytotoxicity, dose response, cytotoxicity control, plate reader, cherry-pick, antagonist series (AID 743412).
A short description of assay [2]: toxicity toward HepG2 liver cells – cell-based, plate reader, cherry-pick, antagonist series, cytotoxicity control, dose response (AID 743416).
Assay [3] addresses Melanocortin receptor 4 (Homo sapiens) (UniProt P32245). The assay is described as follows: blockade of melanocortin 4 receptor signaling – cell-based, plate reader, cherry pick, counter-screen for LGR2 antagonist project, dose response (AID 743444).

Structures are written as SMILES. Potency and affinity values are given separately. The source made the active and inactive calls. No rule for the calls is given here.

For `O=C(NCCOc1ccccc1)[C@@H]1CCCN1C(=O)c1cccs1`, the outcome in assay [1], in assay [2] and in assay [3] was inactive.
For the molecule `CC(=O)c1ccc(S(=O)(=O)N2CCC(NC(=O)Nc3cccc(F)c3)CC2)cc1`, the result in assay [1], in assay [2] and in assay [3] was inactive.
As for `CC1CN(C(=O)c2cccc(S(=O)(=O)Nc3cc(Cl)ccc3Cl)c2)CC(C)O1` (configuration not stated), the molecule was called inactive in assay [1], in assay [2] and in assay [3].
In the case of `Cc1ccc(CNS(=O)(=O)c2ccc3c(c2)CCN3C(=O)CCCC(=O)O)cc1`, the molecule was called inactive in assay [1] and in assay [3].
As for `O=S1(=O)CCOC[C@H](CC2CCCCC2)N1Cc1ccccc1F`, the result in assay [1], in assay [2] and in assay [3] was inactive.
For `Cc1ccc(NC(=O)c2ncn(CC(=O)NCc3ccc4[nH]ccc4c3)n2)cc1C`, the result in assay [1], in assay [2] and in assay [3] was inactive.
On to `CO[C@@H]1CN(C)C(=O)c2ccc(NC(=O)C3CC3)cc2OC[C@@H](C)NC[C@@H]1C`, for which the outcome in assay [1], in assay [2] and in assay [3] was inactive.
Consider `COc1ccc(NC(=O)Nc2ccc3c(c2)CC(=O)N([C@@H](C)CO)C[C@@H](C)[C@H](CN(C)Cc2ccncc2)O3)cc1`, for which the result in assay [1] and in assay [3] was inactive.
